The text below walks through data of PubChem BioAssay AID686978 (National Center for Advancing Translational Sciences (NCATS), 2013).

Hit rate of the full screen: of about 420,000 compounds, about 64,000 (15%) were called active. Roughly 27% stayed inconclusive and do not appear here. Not all results are given here. Values without a mark were called inactive. Calls come from the whole dose curve; as a rule, active = well fitted inhibition curve with a large enough effect; inconclusive = small, poorly fitted or top-dose-only effect; inactive = flat fitted curve, though single readings scatter.
% is set by controls: 0 for no effect and ±100 for the full control effect; potency is the fitted concentration of half-maximal effect.

The nature of this assay: qHTS for Inhibitors of human tyrosyl-DNA phosphodiesterase 1 (TDP1): qHTS in cells in absence of CPT. Note: nearly all actives have a fitted effect of over 55% in size. As to conditions: DT40 Tdp1-/- hTDP1 cells, no CPT, ATP luminescence, 48 h; activity change, negative = growth inhibition: at 46.2 µM (top of the series). The procedure, abridged:
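Readout: luminescence from CellTiter-Glo after 30 min in the dark at RT. Cells: DT40 Tdp1-/- with stable hTDP1, 400/well. Exposure: compounds alone, ≥48 hr, 37 °C.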
(In general: qHTS replaces the single test concentration by a dilution series.)
With `Cc1ccc(-c2nc(=N)sn2Cc2ccccc2)cc1`, the Potency was 4.47 µM (active).
For `CCCCCC(=O)Nc1ccc(S(=O)(=O)Nc2ccc(Cl)nn2)cc1`, the “activity change, negative = growth inhibition” value is -0.978%.
Regarding `CC(NC(=O)c1ccccc1C(=O)O)c1ccc(-n2ccnc2)cc1` (configuration not stated), the “activity change, negative = growth inhibition” value was 4.82%.
Same read-out and setting: to `CCOC(=O)C1CCCN(C(=O)c2sc3nc(C)nc(N4CCOCC4)c3c2C)C1` (configuration not stated) belongs -8.49%; to `C[C@@H]1CN([C@H](C)CO)C(=O)CCCn2nncc2CO[C@@H]1CN(C)C(=O)OCc1ccccc1`, -13.2%.
On the same count and under the same terms, the figure for `CCCCCN(C(=O)CCC(=O)OCC(=O)NC1CCC(C)CC1)c1c(N)n(CCCC)c(=O)[nH]c1=O` (configuration not stated) is -10.5%; for `O=C(Nc1ccc(OCCO)cc1)c1csc([C@H]2C[C@H](O)[C@@H](CO)O2)n1` it is -6.08%.
As for `Cc1ccc(N2C(=O)C(NC(=O)c3c(F)cccc3F)(C(F)(F)F)C3=C2CC(C)(C)CC3=O)cc1` (configuration not stated), the “activity change, negative = growth inhibition” value was -5.91%.
Consider `Cc1ccc(-n2cc3ccc([N+](=O)[O-])cc3n2)cc1`, for which the Potency was 16.4 µM (active).
Still for that read-out and setting: to `Cc1cc(N2CCN(c3ccc(F)cc3)CC2)n2ncnc2n1` belongs 16.4 µM (active).
Take `O=C(NC1CCCCC1)C1c2ccccc2C(=O)N1Cc1ccco1` (configuration not stated): the “activity change, negative = growth inhibition” value is 3.48%.
`Cc1cc(C)cc(NC(=O)N2CCCCCCC2)c1`: the “activity change, negative = growth inhibition” value was -17.7%.
On the same count and under the same terms, the figure for `CCOc1ccc(NC(=O)CCS(=O)(=O)c2ccc3c(c2)CCCN3C(=O)CC)cc1` is -11.2%; for `O=C(NC(=S)Nc1ccccc1N1CCCCC1)c1ccc(F)cc1` it is -6.59%.
In the case of `COC(=O)C1=C(C)N(Cc2ccccc2)C(=NCCCOC(C)C)N[C@H]1c1ccccc1`, the Potency is 10.3 µM (active).
For the compound `Cc1cccc[n+]1CC(=O)c1ccccc1`, the “activity change, negative = growth inhibition” value was 0.748%.
With `COc1ccc(CCNC(=S)N2CCN(S(=O)(=O)c3ccc(Cl)cc3)CC2)cc1`, the “activity change, negative = growth inhibition” value was -6.86%.
The same measure, in the same setting: to `CN(Cc1ccco1)c1cc(-c2ccccc2C(F)(F)F)ncn1` belongs -21.6%.
Turning to `Cc1cc(C)cc(NC(=O)CSCc2cnn(-c3ccccc3)c2-n2cccc2)c1`, the Potency is 10.3 µM (active).
`CN(Cc1ccccc1)C(=O)CCc1ccccc1`: the “activity change, negative = growth inhibition” value is -27.6%.
Same read-out and setting: to `O=C(Nc1ccccc1)N1CCC(C(=O)N2CCN(Cc3ccccc3)CC2)CC1` belongs -18.5%.
Regarding `CCOC(=O)/C(N=Nc1cc(C(=O)O)cc(C(=O)O)c1)=C(\O)CCl`, the “activity change, negative = growth inhibition” value is 0.226%.
As for `C=C(C)COc1ccc(-c2n[nH]c(C)c2-c2ccccc2)c(O)c1`, the Potency is 16.4 µM (active).
Consider `O=C(N/N=C/c1ccc(Cl)c(Cl)c1)c1ccc2nc[nH]c2c1`, for which the Potency is 23.1 µM (active).
Take `O=[N+]([O-])c1cc(-c2nc(-c3ccccc3)no2)ccc1NCc1ccco1`: the “activity change, negative = growth inhibition” value was -21.4%.
Take `O=C(NNC(=S)Nc1ccc(Br)cc1Cl)c1ccco1`: the “activity change, negative = growth inhibition” value is -8.5%.
For the compound `CCOc1ccc(C(=O)Nc2nccs2)cc1[N+](=O)[O-]`, the “activity change, negative = growth inhibition” value is 0.0318%.
Same read-out and setting: the figure for `CN(C)NC(=O)c1csnc1-c1c(Cl)cccc1Cl` is -14.2%; for `CC1CC(C)CN(S(=O)(=O)c2cccc(C(=O)N3C(=O)c4cccc(N)c4C3=O)c2)C1` (configuration not stated) it is 5.73%.
Still for that read-out and setting: to `Cc1nn(CCOc2ccccc2)c(=O)n1-c1ccccc1F` belongs 3.28%; to `COc1ccc(-n2c(C)csc2=S)cc1`, -9.93%; to `Cc1nc2ccc(C(=O)N3CCSCC3)cc2s1`, -8.92%.
Still for that read-out and setting: the figure for `S=c1[nH]nc(-c2ccc(Cl)cc2)n1CC1CCCO1` (configuration not stated) is -20.9%; for `S=c1c2[nH]cnc2ncn1CCSc1ncnc2nc[nH]c12` it is -24.7%.
Consider `COC(=O)c1cn(CC(=O)NCc2cccs2)c2ccccc12`, for which the “activity change, negative = growth inhibition” value is 0.284%.
For `CC(=O)Oc1cccc(C(=O)Nc2ccccc2NC(=O)c2cccc(OC(C)=O)c2)c1`, the “activity change, negative = growth inhibition” value is -21.2%.
Still for that read-out and setting: to `Clc1ccc(CSc2nnc([C@@H]3CCCN3)o2)cc1` belongs -17%; to `CCc1ccc(NC(=O)CN2C(=O)COc3ccc(S(=O)(=O)N4CCCC4)cc32)cc1`, -28.2%.
As for `Cc1cc(=O)oc2cc(NC(=O)C(C)Oc3ccccc3)ccc12` (configuration not stated), the “activity change, negative = growth inhibition” value was -22.7%.
Take `CN(c1cccc(NC(=O)Nc2ccc(Cl)cc2)c1)S(C)(=O)=O`: the Potency was 25.9 µM (active).
Same read-out and setting: to `Cc1cc(-c2ccc(C)c(S(=O)(=O)N3c4ccccc4CC3C)c2)on1` (configuration not stated) belongs 23.1 µM (active).
For the compound `COC(=O)C[C@H]1C[C@@H]2c3cc(NC(=O)Nc4ccccc4)ccc3O[C@@H]2[C@@H](CO)O1`, the “activity change, negative = growth inhibition” value was -11.5%.
On to `CCOC(=O)c1c(N)sc(C(C)=O)c1C`, for which the “activity change, negative = growth inhibition” value was -22.8%.
Turning to `c1ccc(-c2cn3cccnc3n2)cc1`, the “activity change, negative = growth inhibition” value was -1.58%.
The same measure, in the same setting: the figure for `COc1ccc2oc(=O)c(C(=O)O)cc2c1` is -17.5%; for `COc1cc(/C=C(/NC(=O)c2ccc(Cl)cc2Cl)C(=O)O)cc(OC)c1OC` it is -3.62%.
In the case of `COCCN(C(=O)CCC(=O)Nc1nccs1)C(C(=O)NCCC(C)C)c1ccc(F)cc1` (configuration not stated), the “activity change, negative = growth inhibition” value is -22.3%.
For the compound `CC(=O)c1ccc(Nc2nc(C(N)c3ccccc3Cl)cs2)cc1` (configuration not stated), the Potency was 11.6 µM (active).
As to `CC(C)(C)c1ccc(CN2C(=O)c3ccccc3S2(=O)=O)cc1`, the Potency was 20.6 µM (active).
For `Cc1ccc(NS(=O)(=O)c2ccc(F)cc2)nc1`, the “activity change, negative = growth inhibition” value was -4.34%.
As to `COC(=O)CNC(=O)c1ccccc1F`, the “activity change, negative = growth inhibition” value was -46.9%.
For `O=C(c1cccs1)N1CCCC(c2nc(-c3ccc(F)cc3)no2)C1` (configuration not stated), the Potency was 16.4 µM (active).
